Out of some 310,000 compounds screened, about 14,000 (4.5%) showed an effect of 50% or more. Effects have a minus sign here. The sample as a whole holds a higher share of strong results than the screen did.
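Note: peak tail current of the secondary pulse compared with the same well before compound.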

Chain of human ether-à-go-go-related gene (hERG) potassium channel (Q12809 whole entry, looked up): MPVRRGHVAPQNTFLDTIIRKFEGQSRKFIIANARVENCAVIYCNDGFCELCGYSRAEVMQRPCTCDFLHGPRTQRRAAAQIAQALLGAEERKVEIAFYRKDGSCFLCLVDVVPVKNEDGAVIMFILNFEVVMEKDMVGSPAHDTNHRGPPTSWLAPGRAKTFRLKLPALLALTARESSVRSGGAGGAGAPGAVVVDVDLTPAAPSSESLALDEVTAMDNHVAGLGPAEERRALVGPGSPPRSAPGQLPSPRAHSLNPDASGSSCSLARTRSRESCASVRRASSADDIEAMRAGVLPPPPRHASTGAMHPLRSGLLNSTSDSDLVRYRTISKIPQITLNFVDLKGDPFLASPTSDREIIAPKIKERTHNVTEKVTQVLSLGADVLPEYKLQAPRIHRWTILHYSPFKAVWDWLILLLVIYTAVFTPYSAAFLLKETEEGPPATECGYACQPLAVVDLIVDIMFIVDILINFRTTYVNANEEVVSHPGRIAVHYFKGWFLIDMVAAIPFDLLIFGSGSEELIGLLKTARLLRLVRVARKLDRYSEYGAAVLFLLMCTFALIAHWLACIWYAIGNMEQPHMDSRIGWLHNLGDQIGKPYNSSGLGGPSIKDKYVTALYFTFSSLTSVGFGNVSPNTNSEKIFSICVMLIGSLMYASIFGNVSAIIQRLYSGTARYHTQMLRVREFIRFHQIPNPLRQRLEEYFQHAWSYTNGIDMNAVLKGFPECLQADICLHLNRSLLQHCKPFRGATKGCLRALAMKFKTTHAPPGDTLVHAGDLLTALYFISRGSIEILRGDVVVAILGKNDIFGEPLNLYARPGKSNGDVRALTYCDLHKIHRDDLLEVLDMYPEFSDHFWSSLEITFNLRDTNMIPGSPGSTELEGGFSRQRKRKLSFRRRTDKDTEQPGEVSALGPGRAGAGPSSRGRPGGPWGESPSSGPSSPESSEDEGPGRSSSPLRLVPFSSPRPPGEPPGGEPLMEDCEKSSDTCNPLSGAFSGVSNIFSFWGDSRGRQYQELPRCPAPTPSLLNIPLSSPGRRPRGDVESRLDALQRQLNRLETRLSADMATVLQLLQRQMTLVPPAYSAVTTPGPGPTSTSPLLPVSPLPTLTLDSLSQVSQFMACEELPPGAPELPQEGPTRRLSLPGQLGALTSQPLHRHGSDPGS

This assay addresses human ether-à-go-go-related gene (hERG) potassium channel (human, UniProt Q12809). Briefly: primary screen, population patch clamp on CHO cells stably expressing hERG; higher = less effect of the substance.
In the case of `CCc1nnc(NC(=O)CN2CCN(Cc3cccc(Cl)c3)CC2)s1`, the “hERG current change (%, negative = inhibition) at 10uM” value was determined as -8.15%.
In the case of `CC1CCc2cc(F)ccc2N1C(=O)C1(C)CC1(Cl)Cl` (centres unmarked), the “hERG current change (%, negative = inhibition) at 10uM” value worked out at 4.51%.
To `CCOC(=O)C1(Cc2ccccc2)CCN(CC2CC=CCC2)CC1` (centres unmarked) belongs -54.9%; to `CCCNCC1C(Oc2ccc(Cl)cc2)C(=O)N1c1ccccc1C` (centres unmarked), -48.6%.
To `COc1cc(/C=N/n2cnnc2)ccc1OC(=O)c1ccncc1` belongs 8%.
To `NC(=O)c1nsc(C(=O)N(c2ccc(F)cc2)C(C(=O)NC2CCCC2)c2ccncc2)c1N` (centres unmarked) belongs -0.193%; to `O=C(CSc1nc2ccc(Cl)cc2[nH]1)NCc1ccco1`, -51.8%; to `COc1ccccc1CNC(=O)c1ccc(OC(C)C)cc1`, 17.6%.
`COc1ccccc1-n1nnnc1SCC(=O)NCC1(N2CCOCC2)CCCCC1`: the “hERG current change (%, negative = inhibition) at 10uM” value is given as -39.8%.
To `NS(=O)(=O)c1ccc(N2C(=O)C(=O)/C(=C(/O)c3ccccc3)C2c2ccc(Cl)cc2)cc1` (centres unmarked) belongs 18.1%.
To `O=C(COC(=O)C1CC2C=CC1C2)Nc1cccc(S(=O)(=O)N2CCCCCC2)c1` (centres unmarked) belongs -23.2%; to `O=C(CCc1nc2ccccc2c(=O)[nH]1)NNC(=O)COc1cccc(F)c1`, -1.88%; to `CCc1ccc(NC(=S)N(CCCN2CCOCC2)Cc2ccco2)cc1`, -12.6%.
To `N=c1c(S(=O)(=O)c2ccc(F)cc2)cc2c(=O)n3ccccc3nc2n1CC1CCCO1` (centres unmarked) belongs -40.8%.
As to `O=C1OCCC1Sc1nc2cc(Cl)ccc2n1Cc1ccccc1` (centres unmarked), the “hERG current change (%, negative = inhibition) at 10uM” value is given as -63.9%.
As to `C=C1C(=O)O[C@@H]2C[C@@H](C)[C@H]3C=CC(=O)[C@]3(O)C[C@@H]12`, the “hERG current change (%, negative = inhibition) at 10uM” value is recorded as 19.3%.
To `Cc1ccc(-c2nnc3c4ccccc4c(C)nn23)cc1S(=O)(=O)N1CCN(CCO)CC1` belongs -32.9%; to `CCN1CCN(CC(O)COC(c2ccccc2)c2ccccc2)CC1` (centres unmarked), -17.1%; to `CC(C)N(C(=O)CSc1nnc(NC(=O)C2CCC2)s1)C(C)C`, -11.1%.
To `COc1ccc(CCNC(=O)CSc2nnc3ccc(-c4ccccn4)nn23)cc1` belongs -51.6%; to `COc1ccc(N2CCN(C(=O)c3cc(-c4cc(OC)ccc4OC)nc4ccccc34)CC2)cc1`, -1.23%; to `O=C(CSc1ccc(Cl)cc1)N1CCN(c2ncc(C(F)(F)F)cc2Cl)CC1`, -26%.
To `COc1cc(/C=N/NC(=O)c2nnn(-c3nonc3N)c2C(C)C)ccc1OCc1ccc(F)cc1` belongs 31.1%; to `CCS(=O)(=O)N1CCN(c2ccc([N+](=O)[O-])c(NCc3cccnc3)c2)CC1`, -49.1%.
In the case of `CCN(CC)Cc1c(O)ccc2c(=O)c(-c3ccccc3)coc12.Cl`, the “hERG current change (%, negative = inhibition) at 10uM” value came to -1.91%.
To `CC(C)Cc1ccc(CN2CCCC(NC(=O)c3ccoc3)C2)cc1` (centres unmarked) belongs -70.9%; to `CCOc1ccc(N(CC(=O)NCc2ccccc2)S(=O)(=O)c2ccc(C)cc2)cc1`, 4.04%; to `COc1ccc(-c2c3c(=O)n(C)c(=O)n(C)c3cn2NC(C)=O)cc1`, 12.2%.
On to `O=C(CCN1CCCCO1)N1CCCC(N2CCN(c3ccc(F)cc3)CC2)C1` (centres unmarked), for which the “hERG current change (%, negative = inhibition) at 10uM” value is given as -11.2%.
To `COCCN(CC(=O)Nc1cccc(C)c1C)C(=O)c1cc2ccccc2cc1OC` belongs -26.7%; to `Cc1nc2ccccc2n1CCN1CCOCC1.Cl`, 23.3%; to `O=C(NCCCn1ccnc1)c1cc(S(=O)(=O)N2CCOCC2)ccc1F`, 26.8%.
Turning to `CC(=O)NS(=O)(=O)c1ccc(NC(=O)/C=C/c2cn(-c3ccccc3)nc2-c2ccccc2)cc1`, the “hERG current change (%, negative = inhibition) at 10uM” value came out at 34%.
To `Cc1ccc2cc3cc(C(=O)NCCCN4CCc5ccccc5C4)oc3nc2c1` belongs -54.9%.
For the compound `CNC(=S)Nc1cc(C)ccc1OC(F)F`, the “hERG current change (%, negative = inhibition) at 10uM” value is recorded as 2.85%.
As to `CCN(CC(=O)Nc1c(C(=O)OC)[nH]c2ccc(C)cc12)c1ccc2c(c1)OCO2`, the “hERG current change (%, negative = inhibition) at 10uM” value is on record as 2.19%.
To `O=c1[nH]c2cc3c(cc2cc1C(c1nnnn1C1CCCC1)N1CCSCC1)OCCO3` (centres unmarked) belongs 13.6%.
To `CCOC(=O)N1CCN(S(=O)(=O)c2c(C)cc(C)cc2C)CC1` belongs -5.61%; to `Cl.OCCN1CCN(CCOc2ccccc2-c2ccccc2)CC1`, -24.1%.
To `CCOc1cc(/C=N/NC(=O)c2nn(C)cc2Br)ccc1OCc1ccccc1Cl` belongs -14.7%; to `C=CCNC(=O)C1CCN(c2cnccn2)CC1`, 27.8%; to `O=C(NC1CC1)c1ccc(F)cc1Cl`, 21%.
On to `O=C(CSc1nnnn1C1CCCC1)Nc1cccc(NC(=O)c2ccco2)c1`, for which the “hERG current change (%, negative = inhibition) at 10uM” value is given as -55.9%.
To `COc1ccc(N2CCN(c3nc(NCCO)nc(N4CCOCC4)n3)CC2)cc1` belongs -1.07%.
As for `CN(C(=O)c1ccc(Cl)c([N+](=O)[O-])c1)C1(C)CCS(=O)(=O)C1` (centres unmarked), the “hERG current change (%, negative = inhibition) at 10uM” value turned out to be -10.9%.
To `CCCCC(=O)Nc1cc(OCC)c(NC(=O)c2ccccc2[N+](=O)[O-])cc1OCC` belongs -4.27%.
To `CCN(CCCNC(=O)COc1cc(=O)n(CC)c2ccccc12)c1ccccc1` belongs -52.5%; to `CN(C)CCN(Cc1ccccc1)C(=O)[C@H](Cc1ccccc1)N1C(=O)c2ccccc2C1=O`, -30.1%; to `CCN(CC)S(=O)(=O)c1ccc(NC(=O)c2cc(-c3ccccc3)nc3ccccc23)cc1`, 1.64%.
To `N#Cc1nc(-c2cccs2)oc1NCC1CCCO1` (centres unmarked) belongs -10%; to `O=C(O)CCN1c2ccccc2Sc2ccccc21`, 16.5%.
Consider `O=C(NC(=S)N1CCCCC1c1cccnc1)c1ccccc1` (centres unmarked), for which the “hERG current change (%, negative = inhibition) at 10uM” value turned out to be 4.5%.
To `O=C(CN1CCOCC1)N1CCN(c2nnc(-c3ccccc3)c3ccccc23)CC1` belongs 7.35%.
To `COC(=O)C1=C(C)NC(C)=C(C(=O)OC)C1c1ccccn1` belongs 5.81%.
To `CC(C(=O)N1CCc2ccccc21)N1CCN(Cc2ccccc2)CC1` (centres unmarked) belongs -34%.
Turning to `Oc1ccc(C[C@H]2CNCCN2CCc2cccc3ccccc23)cc1`, the “hERG current change (%, negative = inhibition) at 10uM” value is given as -17.7%.
To `CN(CC(=O)NCC1CCCCC1)CC(=O)Nc1ccccc1Br` belongs -21.2%; to `COc1ccc(CNC(=O)[C@H](C)NC(=O)N2CCn3c2nc2ccccc23)cc1`, -57.7%; to `Cc1ccc(C(=O)c2ccccc2C(=O)OCC(=O)NCCc2ccccc2)cc1`, -52.5%.
For the compound `O=C(O)C(=O)O.O=[N+]([O-])c1cccc(CN2CCN(Cc3ccco3)CC2)c1`, the “hERG current change (%, negative = inhibition) at 10uM” value is listed as -4.34%.
To `O=C(CN1C(=O)CSC1=O)c1ccccc1` belongs 1.83%; to `O=C(CCS(=O)(=O)c1cccc2nonc12)N1CCN(c2ccc(F)cc2)CC1`, -60.8%; to `COc1cc(OC)cc(C(=O)N2CCC(N3CCN(c4ccccc4)CC3)CC2)c1`, -26.9%.
To `Cc1ccc(C(=O)NCCc2nnc3ccc(SCC(=O)Nc4ccccc4F)nn23)cc1` belongs -12.7%; to `CN1CCN(c2nc(-c3ccccc3Cl)nc3ccccc23)CC1`, -73.8%; to `O=c1c2ccccc2nnn1Cc1ccccc1`, 35.3%.
Turning to `COc1cccc(-c2cccc(NC(=O)C3CCN(Cc4cnn(C)c4)CC3)c2)c1`, the “hERG current change (%, negative = inhibition) at 10uM” value was found to be -15.6%.
To `CCn1c(N2CCN(C(=S)NCC(C)C)CC2)nc2ccccc21` belongs -30.4%; to `O=C1CCCCC1Oc1ccc2ccc(=O)oc2c1` (centres unmarked), 19.6%; to `O=C(Nc1ccccc1)/C(=C/c1ccc([N+](=O)[O-])cc1)NC(=O)c1ccccc1`, 8.2%.
To `CCOC(=O)N1CCC(N2CC34C=CC(O3)C(C(=O)Nc3ccc(OCC)cc3)C4C2=O)CC1` (centres unmarked) belongs -18.7%.
To `CCN(CC)CCCN1C=C2C(=O)C(C)(OC(=O)CCc3ccccc3)C(=O)C=C2C=C1c1ccc(C#N)cc1` (centres unmarked) belongs -37.6%; to `CC1CCN(C(=O)c2ccc([N+](=O)[O-])o2)CC1`, 4.53%; to `CC[n+]1c(/C=C/N(C)c2ccccc2)sc2ccc(Cl)cc21.[O-][Cl+3]([O-])([O-])[O-]`, -62.6%.
Regarding `CCCCCCN1C=C/C(=C\C=C(C#N)C#N)c2ccccc21`, the “hERG current change (%, negative = inhibition) at 10uM” value is -37.4%.
Turning to `COc1ccc(/C=N/NC(=O)c2cccc(Br)c2)cc1CN1CCOCC1`, the “hERG current change (%, negative = inhibition) at 10uM” value is on record as -82.4%.
To `Cc1nc2c(-c3ccc(F)cc3)c(C)nn2c(C)c1CCC(=O)N1CCOCC1` belongs -53.3%; to `COc1ccc2sc(N(CCCN(C)C)C(=O)c3ccc(S(=O)(=O)N4CCCc5ccccc54)cc3)nc2c1.Cl`, -14.4%.
To `CCn1c(SC)nnc1-c1ccc(S(=O)(=O)N2CCCCC2)cc1` belongs -12.1%; to `CCc1cccc(CC)c1-n1c(-c2cccnc2)n[nH]c1=S`, 18.1%.
